Residue numbers refer to the chain shown, from its start.

In one test the target is HOXD13 (Homo sapiens, UniProt P35453 263-343). Description: PBM; 200 nM protein, PBS. As to conditions: dsDNA, one strand shown.
Chain of HOXD13 (Homo sapiens, UniProt P35453 263-343) (P35453 263-343): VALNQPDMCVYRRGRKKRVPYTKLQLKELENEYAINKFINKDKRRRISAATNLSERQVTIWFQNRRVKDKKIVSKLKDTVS
For the sequence TAATAGCA, the binding signal was 11 upbm affinity estimate (log intensity, higher = more binding, comparable within an allelic series).

In the case of ATAAACGA, the binding signal is 11.4 upbm affinity estimate (log intensity, higher = more binding, comparable within an allelic series).

As to ATTTTAAC, the binding signal is 11.2 upbm affinity estimate (log intensity, higher = more binding, comparable within an allelic series). The same measure, in the same setting: the same measure for ATCGTAAC: 11 upbm affinity estimate (log intensity, higher = more binding, comparable within an allelic series); for CGTTATTA: 11.2 upbm affinity estimate (log intensity, higher = more binding, comparable within an allelic series); for AATATAGT: 11 upbm affinity estimate (log intensity, higher = more binding, comparable within an allelic series). The same measure, in the same setting: the same measure for TAAATGAA: 10.9 upbm affinity estimate (log intensity, higher = more binding, comparable within an allelic series); for ATAACGAC: 11 upbm affinity estimate (log intensity, higher = more binding, comparable within an allelic series). Same read-out and setting: the result for CTCGTTAC reads 11.1 upbm affinity estimate (log intensity, higher = more binding, comparable within an allelic series). Take AGTATACA: the binding signal is 10.6 upbm affinity estimate (log intensity, higher = more binding, comparable within an allelic series). Same read-out and setting: the result for TGATAAAA reads 11.3 upbm affinity estimate (log intensity, higher = more binding, comparable within an allelic series); that for AAAATTAA, 10.9 upbm affinity estimate (log intensity, higher = more binding, comparable within an allelic series). Same read-out and setting: the same measure for AAGTTATT: 10.9 upbm affinity estimate (log intensity, higher = more binding, comparable within an allelic series).

On to AAGTGTTA, for which the binding signal is 10.7 upbm affinity estimate (log intensity, higher = more binding, comparable within an allelic series). On the same count and under the same terms, the result for ATAACTAA reads 10.9 upbm affinity estimate (log intensity, higher = more binding, comparable within an allelic series). The same measure, in the same setting: the result for AATCATAT reads 11 upbm affinity estimate (log intensity, higher = more binding, comparable within an allelic series). Still for that read-out and setting: the result for ATTAAACA reads 11.3 upbm affinity estimate (log intensity, higher = more binding, comparable within an allelic series).

Another test has as its target T1, PAX4 (Homo sapiens, UniProt O43316 9-242, F177V).
T1 sequence: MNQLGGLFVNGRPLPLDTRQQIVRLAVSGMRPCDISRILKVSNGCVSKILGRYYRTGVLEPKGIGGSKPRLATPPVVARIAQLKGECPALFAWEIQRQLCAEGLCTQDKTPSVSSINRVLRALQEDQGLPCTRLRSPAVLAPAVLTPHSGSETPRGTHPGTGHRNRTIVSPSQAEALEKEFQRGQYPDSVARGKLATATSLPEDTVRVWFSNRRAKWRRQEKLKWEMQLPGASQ
Description: PBM; 200 nM protein, PBS. As to conditions: dsDNA, one strand shown.
For the sequence CTAATATA, the binding signal was 10.8 upbm affinity estimate (log intensity, higher = more binding, comparable within an allelic series).

Take ATTATATG: the binding signal was 10.6 upbm affinity estimate (log intensity, higher = more binding, comparable within an allelic series). In the case of ATAATTCA, the binding signal was 10.7 upbm affinity estimate (log intensity, higher = more binding, comparable within an allelic series). On the same count and under the same terms, the result for ATATACAT reads 10.6 upbm affinity estimate (log intensity, higher = more binding, comparable within an allelic series). Take ATTGTATA: the binding signal is 10.5 upbm affinity estimate (log intensity, higher = more binding, comparable within an allelic series). Still for that read-out and setting: the result for ATATTATG reads 10.7 upbm affinity estimate (log intensity, higher = more binding, comparable within an allelic series); that for ATGATATA, 10.7 upbm affinity estimate (log intensity, higher = more binding, comparable within an allelic series); that for ATATAATC, 10.6 upbm affinity estimate (log intensity, higher = more binding, comparable within an allelic series).

For the next test, the target named is HOXA4 (Homo sapiens, UniProt Q00056 201-287). Nature of the test: PBM; 200 nM protein, PBS. As to conditions: dsDNA, one strand shown.
Chain of HOXA4 (Q00056 201-287): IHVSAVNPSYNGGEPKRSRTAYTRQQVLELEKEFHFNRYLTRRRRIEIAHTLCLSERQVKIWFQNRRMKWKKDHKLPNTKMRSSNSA
AAGATTGT: the binding signal is 10.7 upbm affinity estimate (log intensity, higher = more binding, comparable within an allelic series). In the case of ACGAAATA, the binding signal was 10.7 upbm affinity estimate (log intensity, higher = more binding, comparable within an allelic series). The same measure, in the same setting: the same measure for GATTTGAA: 10.8 upbm affinity estimate (log intensity, higher = more binding, comparable within an allelic series); for AGCAAATC: 10.9 upbm affinity estimate (log intensity, higher = more binding, comparable within an allelic series); for CTTAAAAG: 10.4 upbm affinity estimate (log intensity, higher = more binding, comparable within an allelic series). Same read-out and setting: the result for TCCTTTAA reads 11.1 upbm affinity estimate (log intensity, higher = more binding, comparable within an allelic series); that for CAAGATAA, 10.9 upbm affinity estimate (log intensity, higher = more binding, comparable within an allelic series); that for ATTCAAGC, 11 upbm affinity estimate (log intensity, higher = more binding, comparable within an allelic series). Take AAGATAAC: the binding signal is 10.8 upbm affinity estimate (log intensity, higher = more binding, comparable within an allelic series). Same read-out and setting: the same measure for CATATGTA: 10.8 upbm affinity estimate (log intensity, higher = more binding, comparable within an allelic series); for CTTAGTTA: 11 upbm affinity estimate (log intensity, higher = more binding, comparable within an allelic series); for ATTTCTTA: 11.1 upbm affinity estimate (log intensity, higher = more binding, comparable within an allelic series). The same measure, in the same setting: the result for ATCATGTC reads 11 upbm affinity estimate (log intensity, higher = more binding, comparable within an allelic series).

A further test deals with HOXD13 (Homo sapiens, UniProt P35453 263-343, T313A). Nature of the test: PBM; 200 nM protein, PBS. As to conditions: dsDNA, one strand shown.
Chain of HOXD13 (Homo sapiens, UniProt P35453 263-343, T313A) (P35453 263-343 T313A): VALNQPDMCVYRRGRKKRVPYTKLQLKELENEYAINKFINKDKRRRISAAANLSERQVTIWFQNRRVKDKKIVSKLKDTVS
With ATAAACGA, the binding signal was 11.2 upbm affinity estimate (log intensity, higher = more binding, comparable within an allelic series).

With ATCGTAAC, the binding signal was 10.9 upbm affinity estimate (log intensity, higher = more binding, comparable within an allelic series).

With CGTTATTA, the binding signal is 11.1 upbm affinity estimate (log intensity, higher = more binding, comparable within an allelic series). On the same count and under the same terms, the result for AATATAGT reads 11.1 upbm affinity estimate (log intensity, higher = more binding, comparable within an allelic series); that for TAAATGAA, 10.9 upbm affinity estimate (log intensity, higher = more binding, comparable within an allelic series). Take ATAACGAC: the binding signal was 10.8 upbm affinity estimate (log intensity, higher = more binding, comparable within an allelic series). On the same count and under the same terms, the same measure for CTCGTTAC: 10.9 upbm affinity estimate (log intensity, higher = more binding, comparable within an allelic series); for AGTATACA: 10.7 upbm affinity estimate (log intensity, higher = more binding, comparable within an allelic series).

On to TGATAAAA, for which the binding signal was 11.2 upbm affinity estimate (log intensity, higher = more binding, comparable within an allelic series). Still for that read-out and setting: the same measure for AAAATTAA: 10.8 upbm affinity estimate (log intensity, higher = more binding, comparable within an allelic series). Same read-out and setting: the same measure for AAGTTATT: 10.8 upbm affinity estimate (log intensity, higher = more binding, comparable within an allelic series); for ATAACTAA: 11 upbm affinity estimate (log intensity, higher = more binding, comparable within an allelic series).

On to AATCATAT, for which the binding signal is 11 upbm affinity estimate (log intensity, higher = more binding, comparable within an allelic series). Same read-out and setting: the result for ATTAAACA reads 11.2 upbm affinity estimate (log intensity, higher = more binding, comparable within an allelic series).

For the next test, the target named is T2, PAX4 (Homo sapiens, UniProt O43316 9-242, R227W).
T2 sequence: T1 sequence with V169F, R219W
Nature of the test: PBM; 200 nM protein, PBS. The conditions noted are these: dsDNA, one strand shown.
Turning to CTAATATA, the binding signal was 10.9 upbm affinity estimate (log intensity, higher = more binding, comparable within an allelic series).

Turning to ATAATTCA, the binding signal was 10.9 upbm affinity estimate (log intensity, higher = more binding, comparable within an allelic series).

On to ATATTATG, for which the binding signal was 10.9 upbm affinity estimate (log intensity, higher = more binding, comparable within an allelic series).
